Results on 39 compounds are retold here after PubChem BioAssay (NCATS).

Inconclusive results are not listed. A number with no mark means an inactive call. Activity calls are given as the source filed them. Calls follow the shape of the dose curve; as a rule, active = well fitted curve in the direction sought with a large enough effect; inconclusive = small, poorly fitted or top-dose-only effect, or another doubt; inactive = no such curve, though single readings can be large; an effect the other way counts as inactive or inconclusive.

For test [1], the target named is Rap guanine nucleotide exchange factor 3 (Homo sapiens) (UniProt O95398). Put plainly: Confirmatory qHTS for antagonist of cAMP-regulated guanine nucleotide exchange factor 3 (EPAC1) (AID 1645880). Also: nearly all actives have a fitted effect of over 55% in size. Also: potency is read from the fitted curve at half-maximal effect. The conditions noted are these: EPAC1 Rap1B-BODIPY-GDP exchange, fluorescence; series mostly up to 115 µM. The procedure, abridged:
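Nucleotide exchange uses 100 nM EPAC1, 250 nM RAP1B-BODIPY-GDP and 50 uM GDP, with compounds in a concentration-titration series. After 5 min at room temperature, fluorescence (480 nm ex/540 nm em) is read every 5 min for 30 min. Data are normalized to control ATA and DMSO.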

The target is the same in test [2]. Put plainly: Confirmatory qHTS for agonist of cAMP-regulated guanine nucleotide exchange factor 3 (EPAC1) (AID 1645881). Also: nearly all actives have a fitted effect of over 75% in size. Also: potency is read from the fitted curve at half-maximal effect.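 As to activation: EPAC1 catalysed release of BODIPY-GDP from Rap1B seen as fluorescence loss; 100% = effect of cAMP agonist control.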 The conditions noted are these: EPAC1 Rap1B BODIPY-GDP exchange fluorescence; series mostly up to 154 µM. (In general: In qHTS, concentration-response curves come from the screen itself.)
Test [3] concerns the target Rap guanine nucleotide exchange factor 4 (Homo sapiens) (UniProt Q8WZA2). Put plainly: Confirmatory qHTS for agonist of cAMP-regulated guanine nucleotide exchange factor 4 (EPAC2) (AID 1645884).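 Also: nucleotide exchange releases bodipy-GDP from Rap1 and this lowers its fluorescence; nearly all actives have a fitted effect of over 65% in size.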 Also: potency is read from the fitted curve at half-maximal effect. As to activation: % is scaled to controls: 0 for no effect and ±100 for the full control effect. The conditions noted are these: EPAC2 GEF activity, Rap1B-BODIPY-GDP fluorescence; series mostly up to 154 µM.
For test [4] the target is unchanged. The test can be described thus: Confirmatory qHTS for antagonist of cAMP-regulated guanine nucleotide exchange factor 4 (EPAC2) (AID 1645885). Also: nearly all actives have a fitted effect of over 25% in size. Also: potency is read from the fitted curve at half-maximal effect. As to activity change, negative = inhibition: % is scaled to controls: 0 for no effect and ±100 for the full control effect. The conditions noted are these: EPAC2 Rap1B-BODIPY-GDP exchange fluorescence, biochemical; series mostly up to 12.7 µM.
In test [5] the target is Rap guanine nucleotide exchange factor 3 (Homo sapiens) (UniProt O95398). The test can be described thus: Counterscreen qHTS for antagonist of cAMP-regulated guanine nucleotide exchange factor 3 (EPAC1) (AID 1645888).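 Also: fluorescence loss as bound BODIPY-GDP is released from Rap1B; % of control where 0% means no effect.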 The conditions noted are these: Rap1B-BODIPY-GDP nucleotide exchange, fluorescence; series mostly up to 154 µM. In a few lines: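 Rap1B–BODIPY-GDP (250 nM) with 50 uM GDP; compounds pin-transferred to 9.74 nM–152 uM final (activator) or from 7.32 nM upwards (inhibitor). Fluorescence Ex/Em 480/540 nm read at 5 and 30 min, then after adding cAMP or buffer, at room temperature.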
Sequence of Rap guanine nucleotide exchange factor 3 (Homo sapiens) (O95398 whole entry, looked up): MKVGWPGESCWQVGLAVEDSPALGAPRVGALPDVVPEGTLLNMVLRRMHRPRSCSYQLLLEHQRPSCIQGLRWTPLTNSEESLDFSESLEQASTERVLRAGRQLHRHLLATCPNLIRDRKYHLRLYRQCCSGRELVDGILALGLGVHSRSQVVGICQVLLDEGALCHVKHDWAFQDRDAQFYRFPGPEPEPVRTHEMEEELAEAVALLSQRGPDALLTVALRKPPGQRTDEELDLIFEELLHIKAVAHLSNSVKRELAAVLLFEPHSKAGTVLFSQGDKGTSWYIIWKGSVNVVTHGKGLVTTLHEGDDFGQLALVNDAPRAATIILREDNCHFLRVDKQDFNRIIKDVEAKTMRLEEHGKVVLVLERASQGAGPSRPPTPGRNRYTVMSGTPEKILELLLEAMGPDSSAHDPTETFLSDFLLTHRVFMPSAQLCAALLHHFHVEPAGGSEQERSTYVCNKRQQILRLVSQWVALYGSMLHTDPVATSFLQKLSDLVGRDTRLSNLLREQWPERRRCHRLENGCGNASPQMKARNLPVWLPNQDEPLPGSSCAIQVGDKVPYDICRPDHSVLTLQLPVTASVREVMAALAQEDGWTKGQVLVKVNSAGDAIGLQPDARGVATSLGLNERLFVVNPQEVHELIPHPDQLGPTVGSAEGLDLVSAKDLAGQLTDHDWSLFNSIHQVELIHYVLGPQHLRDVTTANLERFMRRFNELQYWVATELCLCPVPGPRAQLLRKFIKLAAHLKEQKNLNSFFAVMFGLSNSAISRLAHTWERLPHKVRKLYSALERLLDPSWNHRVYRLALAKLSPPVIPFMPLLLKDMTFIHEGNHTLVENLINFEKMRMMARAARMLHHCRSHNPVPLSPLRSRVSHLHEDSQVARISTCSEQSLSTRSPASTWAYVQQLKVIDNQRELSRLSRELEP

Sequence of Rap guanine nucleotide exchange factor 4 (Homo sapiens) (Q8WZA2 whole entry, looked up): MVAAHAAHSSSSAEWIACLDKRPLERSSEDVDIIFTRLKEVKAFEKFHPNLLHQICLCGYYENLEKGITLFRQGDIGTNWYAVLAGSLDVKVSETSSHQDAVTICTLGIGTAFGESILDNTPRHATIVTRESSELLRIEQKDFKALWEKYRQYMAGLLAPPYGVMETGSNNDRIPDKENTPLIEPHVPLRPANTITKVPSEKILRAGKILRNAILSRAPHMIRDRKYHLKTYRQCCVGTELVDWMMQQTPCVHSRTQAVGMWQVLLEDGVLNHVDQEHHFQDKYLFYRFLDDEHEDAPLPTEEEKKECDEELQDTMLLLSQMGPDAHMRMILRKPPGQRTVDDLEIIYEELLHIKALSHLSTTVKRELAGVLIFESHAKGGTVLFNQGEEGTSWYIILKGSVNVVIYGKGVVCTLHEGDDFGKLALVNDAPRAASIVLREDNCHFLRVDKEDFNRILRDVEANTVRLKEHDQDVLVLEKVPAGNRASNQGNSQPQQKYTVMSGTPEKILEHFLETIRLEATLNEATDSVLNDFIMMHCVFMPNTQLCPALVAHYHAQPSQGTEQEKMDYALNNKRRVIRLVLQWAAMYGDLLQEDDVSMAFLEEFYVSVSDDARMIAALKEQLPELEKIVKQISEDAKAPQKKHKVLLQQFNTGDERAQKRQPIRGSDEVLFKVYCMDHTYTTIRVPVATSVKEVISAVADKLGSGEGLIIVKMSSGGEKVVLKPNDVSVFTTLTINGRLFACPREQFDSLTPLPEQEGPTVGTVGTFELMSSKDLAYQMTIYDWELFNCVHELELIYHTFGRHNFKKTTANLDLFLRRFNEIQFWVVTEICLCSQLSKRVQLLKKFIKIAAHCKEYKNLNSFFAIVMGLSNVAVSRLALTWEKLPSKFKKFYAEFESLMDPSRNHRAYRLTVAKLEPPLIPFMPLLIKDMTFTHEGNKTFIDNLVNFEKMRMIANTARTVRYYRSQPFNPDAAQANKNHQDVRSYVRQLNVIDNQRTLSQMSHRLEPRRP

Take `CCCCCCOC(=O)C(C#N)c1nc2ccccc2nc1N1CCOCC1` (stereo not given): the Potency in test [1] and in test [4] was 75.7 µM (active) each time. Besides, the Potency result in test [2], in test [3] and in test [5] was “inactive” each time.

On to `COc1cc2c(cc1OC)C(c1ccccc1)N(C(=O)c1ccco1)CC2` (stereo not given), for which the Potency entry in test [1], in test [2], in test [3], in test [4] and in test [5] was “inactive” throughout.

As for `N#C/C(=C/c1ccc(N2CCOCC2)o1)C(=O)Nc1ccccc1`, the Potency result in test [1] and in test [5] was “inactive” in each case. The results for the Potency in test [2], in test [3] and in test [4] were 112 µM (active), 100 µM (active) and 75.7 µM (active), respectively.

Regarding `O=C(NCCN1CCCC1)C(c1ccccc1)c1ccccc1`, the Potency entry in test [1], in test [2], in test [3], in test [4] and in test [5] was “inactive” each time.

Regarding `COc1ccc(OCc2nc3ccccc3n2Cc2ccccc2Cl)cc1`, the Potency result in test [1], in test [2], in test [3], in test [4] and in test [5] was “inactive” each time.

For the compound `C/C=C/C(=O)N1c2ccc(C)cc2C(C)=CC1(C)C`, the Potency entry in test [1], in test [2], in test [3], in test [4] and in test [5] was “inactive” throughout.

Consider `CC[C@H]1C(c2ccc(F)cc2)=NN(c2ccccc2)[C@@H]1CO`, for which the Potency result in test [1], in test [2] and in test [4] was “inactive” in each case. Further, the activation in test [3] is 4.16% [at 17.1 µM, percent relative to cAMP agonist control]. In test [5], the activity change, negative = inhibition is -6.73% [at 30.8 µM].

In the case of `Clc1cccc(Cl)c1C1Nc2cccc3cccc(c23)N1`, the Potency entry in test [1], in test [2], in test [3], in test [4] and in test [5] was “inactive” throughout.

On to `COC(=O)c1cc(NC(=O)CC2C(=O)OCCN2Cc2ccccc2)cc(C(=O)OC)c1` (stereo not given), for which the Potency entry in test [1], in test [2], in test [3], in test [4] and in test [5] was “inactive” throughout.

On to `O=C(O)c1[nH]c2ccccc2c1C(c1cc(Cl)cc([N+](=O)[O-])c1O)c1c(C(=O)O)[nH]c2ccccc12`, for which the Potency in test [1] was 37.9 µM (active). Moreover, the Potency result in test [2], in test [3], in test [4] and in test [5] was “inactive” each time.

Regarding `Cc1ccc(S(=O)(=O)NC(=O)Cn2nnc(-c3ccccc3)c2COc2ccc3ccccc3c2)cc1`, in test [1], the Potency is 19 µM (active). The Potency entry in test [2], in test [3], in test [4] and in test [5] was “inactive” in each case.

`COC(=O)c1[nH]c2cc(C)ccc2c1NC(=O)CN1CCCc2ccccc21`: the Potency result in test [1], in test [2], in test [3], in test [4] and in test [5] was “inactive” in each case.

Take `Cc1nc(SCC(=O)N2CCCCCC2)[nH]c(=O)c1C`: the Potency result in test [1], in test [2], in test [3], in test [4] and in test [5] was “inactive” each time.

`CCn1c(=O)c2sccc2n2c(CCCC(=O)N3CCN(c4cc(C)ccc4C)CC3)nnc12`: the Potency entry in test [1], in test [2], in test [3], in test [4] and in test [5] was “inactive” each time.

For `Cc1ccc(S(=O)(=O)N(C)C)cc1NC(=O)CSc1nc2ncc(Cl)cc2[nH]1`, the Potency entry in test [1], in test [2], in test [3] and in test [5] was “inactive” in each case. Also, in test [4], the outcome is “inactive [at 12.7 µM]”.

As to `CCOC(=O)c1cc2c(=O)n3ccccc3nc2n(Cc2ccco2)c1=NC(=O)c1ccc(Br)cc1`, in test [1], the Potency was 75.7 µM (active). Further, the Potency entry in test [2], in test [3] and in test [5] was “inactive” in each case. Also, the outcome in test [4] is “inactive [at 12.7 µM]”.

Turning to `CCCOC(=O)c1c(-c2ccccc2)c(-c2ccccc2)nn(C)c1=O`, the Potency result in test [1], in test [2], in test [3], in test [4] and in test [5] was “inactive” throughout.

For `O=C(Cc1c(Cl)cccc1Cl)Nc1ccncc1`, the Potency result in test [1], in test [2] and in test [4] was “inactive” throughout. Further, the activation in test [3] is 13.7% [at 17.1 µM, percent relative to cAMP agonist control]. Besides, in test [5], the activity change, negative = inhibition is 2.85% [at 30.8 µM].

For `Cn1cccc1C(=O)NC(=O)COC(=O)c1cc(S(=O)(=O)N2CCCCC2)ccc1Cl`, the Potency entry in test [1], in test [2], in test [3], in test [4] and in test [5] was “inactive” throughout.

As for `CCCCOc1ccccc1Cn1c(=O)oc2ccc(C)cc21`, the Potency result in test [1], in test [2], in test [3], in test [4] and in test [5] was “inactive” each time.

With `CC(C)(C)c1ccc(OCCC(=O)OCC(=O)Nc2ccc(N3CCOCC3)cc2)cc1`, the Potency entry in test [1], in test [2], in test [3], in test [4] and in test [5] was “inactive” throughout.

`CSC1=NC2(CCN(C(=O)NC3CCCCC3)CC2)N=C1c1ccc(C)cc1`: the Potency result in test [1], in test [2], in test [3], in test [4] and in test [5] was “inactive” throughout.

Consider `Cc1cc(NC(=O)CSc2sc3c(O)cc(=O)[nH]c3c2C#N)ccc1Br`, for which the Potency in test [1] is 42.6 µM (active). Also, the Potency result in test [2], in test [3], in test [4] and in test [5] was “inactive” throughout.

For `CCCc1cc(=O)[nH]c(SCC(=O)Nc2sc3c(c2C#N)CCC(C)C3)n1` (stereo not given), the Potency in test [1] was 89.1 µM (active); in test [4] it was 0.135 µM (active). In addition, the Potency result in test [2] is “inactive”. Further, the activation in test [3] was 4.56% [at 17.1 µM, percent relative to cAMP agonist control]. Besides, the activity change, negative = inhibition in test [5] was -6.17% [at 30.8 µM].

For `CNC[C@H]1Oc2ccc(NC(=O)Nc3ccccc3)cc2CC(=O)N([C@H](C)CO)C[C@H]1C`, the Potency entry in test [1], in test [2], in test [3], in test [4] and in test [5] was “inactive” each time.

As for `O=C(COC(=O)CNC(=O)c1ccc(Cl)cc1Cl)NCc1ccco1`, the Potency result in test [1], in test [2] and in test [4] was “inactive” in each case. The activation in test [3] is 5.36% [at 17.1 µM, percent relative to cAMP agonist control]. Moreover, the activity change, negative = inhibition in test [5] was 9.24% [at 30.8 µM].

As to `CCOC(=O)c1cccc(NC(=O)N2CCC(CN3CCCCCC3)CC2)c1`, the Potency entry in test [1], in test [2], in test [3] and in test [5] was “inactive” each time. In test [4], the outcome is “inactive [at 12.7 µM]”.

Take `NNc1nc2c(Cl)cccc2s1`: the Potency entry in test [1], in test [2], in test [3] and in test [5] was “inactive” throughout. Also, in test [4], the Potency is 95.3 µM (active).

As to `CC1CCc2[nH]c3ccc(C(=O)N(C)CC(=O)Nc4ccccc4Br)cc3c2C1` (stereo not given), the Potency result in test [1], in test [2], in test [3], in test [4] and in test [5] was “inactive” each time.

In the case of `CSCCC(C(=O)O)N1C(=O)c2ccc(C(=O)O)cc2C1=O` (stereo not given), the Potency entry in test [1], in test [2] and in test [4] was “inactive” each time. In addition, the activation in test [3] is 4.67% [at 17.1 µM, percent relative to cAMP agonist control]. For the same compound, in test [5], the activity change, negative = inhibition is -1.74% [at 30.8 µM].

As for `COc1cccc(CNC(=O)CCC(=O)N2CC(C)Sc3ccccc32)c1` (stereo not given), the Potency entry in test [1], in test [2], in test [3], in test [4] and in test [5] was “inactive” in each case.

Regarding `Cc1ccc(C(=O)c2coc3ccc(O)c(Cl)c23)cc1`, the Potency result in test [1], in test [2], in test [3] and in test [5] was “inactive” in each case. Also, the Potency in test [4] was 84.9 µM (active).

Consider `COc1cc(/C=C2\SC(=S)N(NS(=O)(=O)c3ccccc3)C2=O)cc(OC)c1OC`, for which the Potency in test [1] was 15.1 µM (active). Moreover, the Potency entry in test [2], in test [3], in test [4] and in test [5] was “inactive” each time.

For the compound `COc1ccccc1C1SCCN1S(C)(=O)=O` (stereo not given), the Potency entry in test [1], in test [2], in test [3], in test [4] and in test [5] was “inactive” throughout.

For the compound `Cc1ccc(-c2cc(C(=O)Nc3ccc4c(c3)OCCO4)c3ccccc3n2)cc1`, the Potency entry in test [1], in test [2] and in test [4] was “inactive” each time. Further, in test [3], the activation is 9.86% [at 17.1 µM, percent relative to cAMP agonist control]. For the same compound, in test [5], the activity change, negative = inhibition is 3.98% [at 30.8 µM].

As to `O=C(/C=C/c1ccco1)c1cccc([N+](=O)[O-])c1`, the Potency in test [1] is 42.6 µM (active). In addition, the Potency entry in test [2], in test [3], in test [4] and in test [5] was “inactive” throughout.

As for `CC(=C\c1ccccc1)/C=C1/SC(=S)N(CCCC(=O)O)C1=O`, the Potency in test [1] is 84.9 µM (active). Moreover, the Potency entry in test [2], in test [3], in test [4] and in test [5] was “inactive” each time.

For the compound `CCOC(=O)C1C(=O)C=C(c2ccccc2)CC1c1ccccc1` (stereo not given), the Potency entry in test [1], in test [2] and in test [4] was “inactive” in each case. In addition, the activation in test [3] is 12.3% [at 17.1 µM, percent relative to cAMP agonist control]. Moreover, the activity change, negative = inhibition in test [5] is -11.6% [at 30.8 µM].

On to `O=C(OCC(=O)N1CCN(S(=O)(=O)c2ccc(Cl)cc2)CC1)c1cccc(OC(F)F)c1`, for which the Potency entry in test [1], in test [2] and in test [4] was “inactive” in each case. Moreover, the activation in test [3] is 0.331% [at 17.1 µM, percent relative to cAMP agonist control]. Further, the activity change, negative = inhibition in test [5] is -17.2% [at 30.8 µM].
